Laboratory results reported in PubChem BioAssay (Tox21).
Values without a mark were called inactive. The call rests on the fitted dose curve.

Each molecule was assayed against Acetylcholinesterase (Homo sapiens) (UniProt P22303) (assay: Acetylcholinesterase (AChE) small molecule antagonists: enzyme-based qHTS assay with human liver microsomes (AID 1347399; further: nearly all actives have a fitted effect of over 60% in size)). Conditions: Potency: qHTS inhibition; outcome: qHTS inhibition; series mostly up to 115 µM; activity change, negative = inhibition: at the top concentration.
Method in brief: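 Recombinant human AChE (50 mU/mL in the enzyme mix) and human liver microsomes (0.25 mg/mL final) were preincubated with compound and NADPH (0.25 mg/mL final) for 30 min at 37 C. Acetylthiocholine/DTNB was then added; thiocholine was read colorimetrically after 10 min at room temperature.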
On the % scale 0 is the no-effect control and ±100 the full control effect.

Sequence of Acetylcholinesterase (Homo sapiens) (P22303 whole entry, looked up): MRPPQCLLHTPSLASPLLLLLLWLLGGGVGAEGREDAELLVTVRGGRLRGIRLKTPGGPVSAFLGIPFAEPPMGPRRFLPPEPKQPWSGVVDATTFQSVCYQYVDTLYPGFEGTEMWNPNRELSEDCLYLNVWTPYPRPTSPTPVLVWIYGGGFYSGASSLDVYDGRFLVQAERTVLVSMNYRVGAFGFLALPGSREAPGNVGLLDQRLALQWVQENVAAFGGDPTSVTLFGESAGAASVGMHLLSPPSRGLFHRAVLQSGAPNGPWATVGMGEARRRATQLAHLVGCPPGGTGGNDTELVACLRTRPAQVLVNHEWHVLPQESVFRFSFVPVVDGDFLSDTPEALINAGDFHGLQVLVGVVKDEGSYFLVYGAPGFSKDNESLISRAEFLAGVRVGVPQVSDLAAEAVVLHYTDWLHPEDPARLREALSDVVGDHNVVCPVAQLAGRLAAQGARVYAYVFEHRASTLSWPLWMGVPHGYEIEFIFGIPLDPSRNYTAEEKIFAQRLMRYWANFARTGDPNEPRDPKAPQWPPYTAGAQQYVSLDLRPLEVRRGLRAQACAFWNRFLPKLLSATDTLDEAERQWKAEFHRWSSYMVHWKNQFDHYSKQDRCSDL

Structure (SMILES)	activity change, negative = inhibition
CCC(=O)OC/C=C(\C)CCC=C(C)C	-1.07%
COC(=O)CC(C)=O	0.154%
CCOC(=O)CS	2.83%
O=C(O)c1c(Cl)cccc1Cl	0.49%
Cc1ccccc1N=Nc1ccc(N=Nc2c(O)ccc3ccccc23)c(C)c1	0.133% [at 53 µM]
CNC(C)=O	-0.182%
CNC(=O)C(c1ccccc1)c1ccccc1	1.91%
CC(=O)c1ccccc1N	1.05%
CCCCCCCOC(=O)c1ccccc1C(=O)OCCCCCCC	-0.328%
CCCCCCCCC(=O)Cl	0.323%
CCCCCCOc1ccc(N)cc1	4.46%
CN1CCN(CC(=O)N2c3ccccc3C(=O)Nc3cccnc32)CC1	-0.472% [at 10.5 µM]
COCCOCCOCCOCCOC	0.0023%
CC(COc1ccccc1)NC(C)C(O)c1ccc(O)cc1 (stereo not given)	1.51% [at 53 µM]
Nc1ccc(NCCO)c([N+](=O)[O-])c1	-7.29%
[K+]	0.197%
O=C1CCCN1C1CCCCC1	-0.295%
CC(C)(C)c1ccc(OCC2CO2)cc1 (stereo not given)	-2.42%
O=C1N(c2ccccc2)c2ccccc2C1(Cc1ccncc1)Cc1ccncc1	0.0461% [at 53 µM]
COC(=O)c1cc(C(=O)OC)cc(S(=O)(=O)O)c1	1.6%

Structure (SMILES)	activity change, negative = inhibition
Nc1nc(Cl)nc2c1ncn2[C@@H]1O[C@H](CO)[C@@H](O)[C@@H]1F	0.55% [at 53 µM]
O=C(O)[C@@H]1[C@H]2C[C@H]3c4[nH]c5ccccc5c4CCN3C[C@@H]2CC[C@@H]1O	-1.18% [at 53 µM]
N#CC1(N)CCCCC1	-1.08%
COCCO	0.503%
COc1ccc(-c2ccc3cc(C(=O)O)ccc3c2)cc1C12CC3CC(CC(C3)C1)C2	0% [at 53 µM]
CC(C)(O)c1ccc(CNC(=O)c2cccnc2Oc2ccc(F)cc2)cc1	-1.37%
O=C(Nc1ccc([N+](=O)[O-])cc1)Nc1ccc([N+](=O)[O-])cc1	-0.084% [at 53 µM]
C/C=C/C=C/C=O	3.02%
C=CC(=O)OCCn1c(=O)n(CCOC(=O)C=C)c(=O)n(CCOC(=O)C=C)c1=O	1.6%
CCC(=O)CC	0.682%
CCCCC	4.42%
Cc1oc2c(NC(=O)c3c(Cl)cccc3Cl)cccc2c1C(C)(C)O	-3.42%
Clc1ccc2n[nH]nc2c1	-1.78%
CCCCOC(=O)CCCCCCCC(=O)OCCCC	0.688%
CCCCCCCCCCCCCCCC(=O)OC/C=C(C)/C=C/C=C(C)/C=C/C1=C(C)CCCC1(C)C	-0.298%
CCCCCOc1ccccc1/C(=C\SC)n1ccnc1	1.86% [at 53 µM]
Nc1ccc2ccccc2c1S(=O)(=O)O	-1.98%
Nc1c(Br)cc([N+](=O)[O-])cc1Br	2.84%
Cc1ccc(C(C)NC(=O)[C@@H](NC(=O)OC(C)C)C(C)C)cc1 (stereo not given in full)	-1.8%
C=CC(C)(O)CCCC(C)CCCC(C)CCCC(C)C (stereo not given)	-1.31%
